Test results taken from PubChem BioAssay (NCI).
Compounds without any hit were thinned out: in the full panel of roughly 79,000, 15% have a hit. Unmarked numbers belong to inactive results. Activity calls are given as the source filed them. Rule as the data show it: active = growth inhibition above about 70%; inactive = the rest.

assay: NCI Yeast Anticancer Drug Screen. Data for the sgs1 mgt1 strain (AID 161);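 also: 0% = growth of cultures given vehicle only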; conditions: S. cerevisiae sgs1 mgt1 strain, at 5.0 µM (retest, dose inferred, filed as 0.5), stronger effect = higher value
How it was run: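 Yeast cells carrying a defined DNA-repair defect were exposed to test compounds. Growth inhibition was measured relative to vehicle-treated controls.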

Row | Structure (SMILES) | growth inhibition
1 | Cc1cc2c(Br)cc(Br)c(O)c2nc1C(=O)c1ccccc1 | 37%
2 | N=C1c2ccccc2-c2ccccc21 | 10%
3 | COc1ccc(-c2cn(-c3ccccc3)c3ncnc(N)c23)cc1 | 10%
4 | Nc1ccc(N=Nc2ccccc2)c2ccccc12 | 3%
5 | CS(=O)(=O)C(=Cc1ccccc1Cl)S(C)(=O)=O | 11%
6 | O=C1c2ccccc2C(=O)c2sc(Nc3cc(Cl)ccc3Cl)nc21 | 67%
7 | COC1=CC(=O)c2c(O)c3c(c(O)c2C1=O)C=C(C)OC3O (stereo not drawn) | -27%
8 | NC(=S)N/N=C1\NC(=O)/C(=C/c2ccc3c(c2)OCO3)S1 | 13%
9 | CCN(CC)P(=S)(c1ccccc1CCP(=S)(c1ccccc1)c1ccccc1)N(CC)CC | -6%
10 | CCC(=O)Oc1c(Cl)cc(Cl)c(Cl)c1Cl | 2%
11 | CCOC(=O)C(C)(C)C | 2%
12 | COC1=CC(=O)c2ncccc2C1=O | 8%
13 | O=C1CCSC(=S)N1c1ccccc1C(F)(F)F | 9%
14 | O=C1c2cccc(NCCNCCO)c2C(=O)c2cccc(NCCNCCO)c21 | 17%
15 | CCOc1cc2c(cc1O)CC[C@@H]1[C@@H]2CC[C@]2(C)[C@@H](O)CC[C@@H]12 | 13%
16 | S=C(N/N=C/c1ccccn1)N1CC2CCC(CC2)C1 | 98% (active)
17 | COc1ccc(Nc2nc3ccccc3s2)cc1 | 0%
18 | O=C(OCC1OC(OCC(OC(=O)c2ccccc2)C(OC(=O)c2ccccc2)C(OC(=O)c2ccccc2)c2cnn(-c3ccccc3)n2)C(OC(=O)c2ccccc2)C(OC(=O)c2ccccc2)C1OC(=O)c1ccccc1)c1ccccc1 (stereo not drawn) | -1%
19 | O=C(CBr)Nc1ccc(Cc2ccc(NC(=O)CBr)cc2)cc1 | 35%
20 | CCOC(=O)Sc1nc2ccccc2[nH]1 | 4%

Row | Structure (SMILES) | growth inhibition
21 | C=C1OC(=O)C(=O)N1CC(=O)O | -61%
22 | Nc1ncnc2c1ncn2C1OCC(O)C1O (stereo not drawn) | 20%
23 | CCOC(=O)C(Cc1cc(I)c(Oc2ccc(OC)cc2)c(I)c1)NC(C)=O (stereo not drawn) | 41%
24 | BrCc1ccc([Si](c2ccccc2)(c2ccccc2)c2ccc(CBr)cc2)cc1 | -15%
25 | O=C1OC(C2OC(=O)C(=O)C2C(=O)c2ccc(Cl)cc2)C(C(=O)c2ccc(Cl)cc2)C1=O (stereo not drawn) | 1%
26 | Cc1ccc2c(c1)NC(=O)C(N=[N+]=[N-])(c1ccccc1)C2=O (stereo not drawn) | -1%
27 | NC(=O)C1CCCN1C(=O)C1CCCN(Cc2cc(CN3CCCC(C(=O)N4CCCC4C(N)=O)C3)cc(CN3CCCC(C(=O)N4CCCC4C(N)=O)C3)c2)C1 (stereo not drawn) | -1%
28 | CCCCN(CCCC)CC(O)Cc1cc2ccccc2c2ccccc12 (stereo not drawn) | -4%
29 | CN(/N=C\c1cccc([N+](=O)[O-])c1)C(c1cccc([N+](=O)[O-])c1)N(C)/N=C/c1cccc([N+](=O)[O-])c1 (stereo not drawn) | 2%
30 | O=C(CCl)NC(=O)N(/N=C/c1ccco1)c1ccccc1 | -4%
31 | CC1CCN(CCCOC(=O)c2ccccc2)CC1 | 35%
32 | COC(=O)C1=C(C(=O)OC)C2C(C)=CC(C)=CN2C(C(=O)OC)=C1C(=O)OC (stereo not drawn) | -10%
33 | CO/N=C/c1ccc([N+](=O)[O-])s1 | -51%
34 | N/C(=N\N=C/c1ccc(O)c(O)c1O)NO | -7%
35 | CC1=C[P+](c2ccccc2)(c2ccccc2)C=C(c2ccccc2)O1 | 25%
36 | CC(C)SC(=S)Nc1ccc(Cl)c([N+](=O)[O-])c1 | 18%
37 | Nc1ccc2oc(=O)c3ccccc3c2c1 | 10%
38 | CCCCCSc1nc2ncnc(N)c2[nH]1 | -10%
39 | CC(C)Cn1cnc2c(SCc3cccc(F)c3)nc(N)nc21 | 2%

same assay, conditions: S. cerevisiae sgs1 mgt1 strain, at 50.0 µM (retest, dose inferred, filed as 5.0), stronger effect = higher value

Row | Structure (SMILES) | growth inhibition
40 | Cc1cc2c(Br)cc(Br)c(O)c2nc1C(=O)c1ccccc1 | 90% (active)
41 | N=C1c2ccccc2-c2ccccc21 | 11%
42 | COc1ccc(-c2cn(-c3ccccc3)c3ncnc(N)c23)cc1 | 52%
43 | Nc1ccc(N=Nc2ccccc2)c2ccccc12 | 98% (active)
44 | CS(=O)(=O)C(=Cc1ccccc1Cl)S(C)(=O)=O | 7%
45 | O=C1c2ccccc2C(=O)c2sc(Nc3cc(Cl)ccc3Cl)nc21 | 99% (active)
46 | COC1=CC(=O)c2c(O)c3c(c(O)c2C1=O)C=C(C)OC3O (stereo not drawn) | 22%
47 | NC(=S)N/N=C1\NC(=O)/C(=C/c2ccc3c(c2)OCO3)S1 | 13%
48 | CCN(CC)P(=S)(c1ccccc1CCP(=S)(c1ccccc1)c1ccccc1)N(CC)CC | 62%
49 | CCC(=O)Oc1c(Cl)cc(Cl)c(Cl)c1Cl | 79% (active)
50 | CCOC(=O)C(C)(C)C | 12%
51 | COC1=CC(=O)c2ncccc2C1=O | 81% (active)
52 | O=C1CCSC(=S)N1c1ccccc1C(F)(F)F | 99% (active)
53 | O=C1c2cccc(NCCNCCO)c2C(=O)c2cccc(NCCNCCO)c21 | 13%
54 | CCOc1cc2c(cc1O)CC[C@@H]1[C@@H]2CC[C@]2(C)[C@@H](O)CC[C@@H]12 | 34%
55 | S=C(N/N=C/c1ccccn1)N1CC2CCC(CC2)C1 | 99% (active)
56 | COc1ccc(Nc2nc3ccccc3s2)cc1 | 35%
57 | O=C(OCC1OC(OCC(OC(=O)c2ccccc2)C(OC(=O)c2ccccc2)C(OC(=O)c2ccccc2)c2cnn(-c3ccccc3)n2)C(OC(=O)c2ccccc2)C(OC(=O)c2ccccc2)C1OC(=O)c1ccccc1)c1ccccc1 (stereo not drawn) | -6%
58 | O=C(CBr)Nc1ccc(Cc2ccc(NC(=O)CBr)cc2)cc1 | -4%
59 | CCOC(=O)Sc1nc2ccccc2[nH]1 | 0%

Row | Structure (SMILES) | growth inhibition
60 | C=C1OC(=O)C(=O)N1CC(=O)O | -70%
61 | Nc1ncnc2c1ncn2C1OCC(O)C1O (stereo not drawn) | 74% (active)
62 | CCOC(=O)C(Cc1cc(I)c(Oc2ccc(OC)cc2)c(I)c1)NC(C)=O (stereo not drawn) | 97% (active)
63 | BrCc1ccc([Si](c2ccccc2)(c2ccccc2)c2ccc(CBr)cc2)cc1 | -18%
64 | O=C1OC(C2OC(=O)C(=O)C2C(=O)c2ccc(Cl)cc2)C(C(=O)c2ccc(Cl)cc2)C1=O (stereo not drawn) | 64%
65 | Cc1ccc2c(c1)NC(=O)C(N=[N+]=[N-])(c1ccccc1)C2=O (stereo not drawn) | 97% (active)
66 | NC(=O)C1CCCN1C(=O)C1CCCN(Cc2cc(CN3CCCC(C(=O)N4CCCC4C(N)=O)C3)cc(CN3CCCC(C(=O)N4CCCC4C(N)=O)C3)c2)C1 (stereo not drawn) | -8%
67 | CCCCN(CCCC)CC(O)Cc1cc2ccccc2c2ccccc12 (stereo not drawn) | 92% (active)
68 | CN(/N=C\c1cccc([N+](=O)[O-])c1)C(c1cccc([N+](=O)[O-])c1)N(C)/N=C/c1cccc([N+](=O)[O-])c1 (stereo not drawn) | 74% (active)
69 | O=C(CCl)NC(=O)N(/N=C/c1ccco1)c1ccccc1 | 38%
70 | CC1CCN(CCCOC(=O)c2ccccc2)CC1 | 66%
71 | COC(=O)C1=C(C(=O)OC)C2C(C)=CC(C)=CN2C(C(=O)OC)=C1C(=O)OC (stereo not drawn) | 4%
72 | CO/N=C/c1ccc([N+](=O)[O-])s1 | 71% (active)
73 | N/C(=N\N=C/c1ccc(O)c(O)c1O)NO | 8%
74 | CC1=C[P+](c2ccccc2)(c2ccccc2)C=C(c2ccccc2)O1 | 94% (active)
75 | CC(C)SC(=S)Nc1ccc(Cl)c([N+](=O)[O-])c1 | 100% (active)
76 | Nc1ccc2oc(=O)c3ccccc3c2c1 | 85% (active)
77 | CCCCCSc1nc2ncnc(N)c2[nH]1 | -2%
78 | CC(C)Cn1cnc2c(SCc3cccc(F)c3)nc(N)nc21 | 31%
